About 83,000 compounds went through this panel and 20% of them were active in at least one assay; those are over-represented in the sample as a whole.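 Treatment: one concentration, 48 hours, 96-well format. Scoring: percent growth, with anything below 10 considered active.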 Calls of active or inactive are those of the source.
How the values were obtained:
Assay in all cases: NCI-60 one-dose screen, 48 h (100 = growth as untreated, 0 = no growth, -100 = all killed)
Settings in all cases: 10 µM unless noted
[1] = system: NCI-H23 lung
[2] = system: NCI-H226 lung
[3] = system: NCI-H322M lung
[4] = system: HOP-62 NSCLC
[5] = system: NCI-H460 lung
[6] = system: HOP-92 NSCLC
[7] = system: NCI-H522 lung
[8] = system: A549/ATCC NSCLC
[9] = system: 786-0 renal
[10] = system: COLO 205 colon
[11] = system: DU-145 prostate
[12] = system: K-562 leukemia
[13] = system: MALME-3M melanoma
[14] = system: MDA-MB-231 breast
[15] = system: RXF 393 renal
[16] = system: SF-268 CNS
[17] = system: SF-295 CNS
[18] = system: SF-539 CNS
[19] = system: UACC-257 melanoma
[20] = system: M14 melanoma

Measured: growth

Cc1ccc(-c2cc(O)c(-c3ccc(C)cc3C)cc2O)c(C)c1
inactive: [1] 76.7% | [2] 62.9% | [3] 106% | [4] 74% | [5] 23.6% | [6] 67.7% | [7] 59.2% | [8] 51.9% | [9] 60% | [10] 91.1% | [11] 80% | [12] 25.8% | [13] 115% | [14] 58.2% | [15] 67.5% | [16] 57.4% | [17] 65.7% | [18] 47.8% | [19] 79% | [20] 66.8%

COc1cc2c(c(OC)c1OC)-c1cc(I)c(O)cc1[C@@H](NC(C)=O)CC2
active: [2] 5.87% | [5] 3.02% | [7] -12.2% | [10] -64% | [14] 7.04% | [16] 8.91% | [18] -27.8%
inactive: [1] 48.8% | [3] 70.3% | [4] 42% | [6] 62.1% | [8] 14.9% | [9] 29.7% | [11] 16.9% | [12] 25.6% | [13] 80.2% | [15] 37.7% | [17] 22.4% | [19] 61.9% | [20] 14.4%

C#CCOc1ccc(C2=NN(CC3CC3)C3N=C(Cl)c4ncn(CC5CC5)c4N23)cc1OCC#C (stereo not given)
inactive: [1] 85.7% | [2] 76.4% | [3] 76.1% | [4] 83.8% | [5] 69.6% | [6] 61.7% | [7] 60.6% | [8] 71.4% | [9] 93.6% | [10] 78.9% | [11] 69% | [12] 48.6% | [13] 83.5% | [14] 87.5% | [15] 51.2% | [16] 96.8% | [17] 88% | [18] 90% | [19] 98.8% | [20] 74.3%

CCOC(=O)COc1c(C)cc(SSc2cc(C)c(OCC(=O)OCC)c(C)c2)cc1C
inactive: [1] 103% | [2] 111% | [3] 105% | [4] 109% | [5] 102% | [6] 76.8% | [7] 73.8% | [8] 80.2% | [9] 114% | [10] 111% | [11] 108% | [12] 96.2% | [13] 110% | [14] 107% | [15] 126% | [16] 99% | [17] 105% | [18] 112% | [19] 80.8% | [20] 103%

O=C1/C(=C\c2cccn2Cc2ccccc2)c2ccccc2N1c1c(Cl)cccc1Cl
inactive: [1] 68.7% | [2] 53.1% | [3] 54.8% | [4] 77.2% | [5] 42.7% | [7] 88.9% | [8] 53.1% | [9] 89% | [11] 95.2% | [12] 87.6% | [13] 54% | [14] 28.9% | [15] 68% | [16] 80.6% | [17] 77.5% | [18] 95.4% | [19] 87.2% | [20] 77%
active: [6] 1.73% | [10] -6.31%

COc1cc(/C=C/C(=O)/C=C/c2ccc(-n3ccnc3C)cc2)ccc1O
inactive: [1] 64% | [2] 89.1% | [3] 100% | [4] 88.5% | [5] 81.2% | [6] 95.1% | [7] 81.4% | [8] 62.1% | [9] 97.2% | [10] 60.1% | [11] 54% | [12] 13.2% | [13] 101% | [14] 97.1% | [15] 47.8% | [16] 49.9% | [17] 84.3% | [19] 89.3% | [20] 111%
active: [18] -0.75%

CCOC(=O)c1cnc2ccc(Br)cc2c1Nc1cccc(S(N)(=O)=O)c1
inactive: [1] 93% | [2] 88.6% | [3] 105% | [4] 97.1% | [5] 105% | [6] 91.1% | [7] 96.6% | [8] 101% | [9] 105% | [10] 128% | [11] 103% | [12] 90.7% | [13] 101% | [14] 89.9% | [15] 90.8% | [16] 88.1% | [17] 95.5% | [18] 99% | [19] 105% | [20] 110%

COc1cc2c(cc1OCCCCCOc1ccc(-n3c(C)nc4ccccc4c3=O)cc1)N=C[C@@H]1CCCN1C2=O
active: [1] -20.1% | [2] 2.04% | [3] -31.2% | [4] -29% | [5] -31.2% | [6] -17.8% | [7] -33.5% | [8] 7.25% | [9] -42.5% | [10] -22.3% | [11] -25.2% | [12] -17.5% | [13] -78.9% | [14] 2.33% | [15] -73.9% | [16] -5.47% | [17] -8.19% | [18] -63% | [20] -64.3%
inactive: [19] 20%

Cc1cc(NN=C(c2ccc(O)cc2)c2ccc(O)cc2)c([N+](=O)[O-])cc1[N+](=O)[O-]
inactive: [1] 31.9% | [2] 99.2% | [3] 59.1% | [4] 54.2% | [5] 27.3% | [6] 40% | [7] 15.4% | [8] 11.8% | [10] 98.6% | [11] 81.8% | [12] 99.1% | [13] 100% | [14] 59.6% | [15] 25.7% | [16] 53.9% | [17] 43.6% | [18] 69.5% | [19] 42.5% | [20] 36.8%
active: [9] -5.42%

CSc1cccc([N+](=O)[O-])c1
inactive: [1] 109% | [2] 104% | [3] 102% | [4] 105% | [5] 114% | [6] 106% | [7] 84% | [8] 101% | [9] 101% | [10] 107% | [11] 110% | [12] 96.6% | [13] 103% | [14] 101% | [15] 99% | [16] 110% | [17] 106% | [18] 96.2% | [19] 103% | [20] 102%

Nc1cc(Cl)cc2cccnc12
inactive: [1] 88.6% | [2] 81.4% | [3] 116% | [4] 95.5% | [5] 112% | [6] 102% | [7] 96.7% | [8] 111% | [9] 109% | [10] 124% | [11] 109% | [12] 98.1% | [13] 122% | [14] 95.8% | [15] 112% | [16] 88% | [17] 114% | [18] 98% | [19] 127% | [20] 115%

C=C(C)[C@@H]1CC[C@]2(C(=O)NCCNCCNC(=O)OC(C)(C)C)CC[C@]3(C)[C@H](CC[C@@H]4[C@@]5(C)CCC(=O)C(C)(C)[C@@H]5CC[C@]43C)[C@@H]12
active: [6] 8.07% [100 µM] | [14] -33.8% [100 µM]
inactive: [1] 37.1% [100 µM] | [2] 44.2% [100 µM] | [3] 73.8% [100 µM] | [4] 45.4% [100 µM] | [5] 20.6% [100 µM] | [7] 39.9% [100 µM] | [8] 32.1% [100 µM] | [9] 52.6% [100 µM] | [10] 57.7% [100 µM] | [11] 53.5% [100 µM] | [12] 38.1% [100 µM] | [13] 64.3% [100 µM] | [15] 35.9% [100 µM] | [16] 49.8% [100 µM] | [17] 32% [100 µM] | [18] 50.1% [100 µM] | [19] 36.9% [100 µM] | [20] 54.1% [100 µM]

CC(=O)OC[C@]12CC[C@@H](C(=O)CBr)[C@@H]1[C@H]1CC[C@@H]3[C@@]4(C)CCCNC(C)(C)[C@@H]4CC[C@@]3(C)[C@]1(C)CC2
active: [1] -64.3% [100 µM] | [2] -20.3% [100 µM] | [3] -100% [100 µM] | [4] -86.8% [100 µM] | [5] -66.7% [100 µM] | [6] -76.7% [100 µM] | [7] -81.4% [100 µM] | [8] -69.7% [100 µM] | [9] -74.3% [100 µM] | [10] -59.3% [100 µM] | [11] -94.7% [100 µM] | [12] 5.86% [100 µM] | [13] -75.7% [100 µM] | [14] -71.8% [100 µM] | [15] -81.9% [100 µM] | [16] -65.5% [100 µM] | [17] -85.4% [100 µM] | [18] -81.4% [100 µM] | [19] -76.6% [100 µM] | [20] -48.5% [100 µM]

Cc1cccc(C[C@H](NC(=O)Nc2ccc(Cl)cc2F)C(=O)N[C@@H]2C(=O)N3C[C@H](O)C[C@H]3C(=O)N3CCCC[C@H]3C(=O)N[C@@H](C)C(=O)N3C[C@H](C)C[C@H]3C(=O)O[C@H]2C)c1
active: [5] 2.42% | [6] -7.02% | [10] -30.9% | [13] 7.7% | [14] -32.6% | [15] -18.1% | [17] -21.3% | [18] 7.42% | [20] 3.02%
inactive: [1] 25.7% | [2] 20.9% | [3] 34% | [4] 24% | [7] 14.7% | [8] 17.9% | [9] 11% | [11] 15.1% | [12] 12.5% | [16] 11.6% | [19] 14.9%

Source: PubChem BioAssay (NCI)
